# According to publication PMC7862700, “An all-to-all approach to the identification of sequence-specific readers for epigenetic DNA modifications on cytosine”:
# Experiments:
# Assay in all cases: DAPPL (digital affinity profiling via proximity ligation, sequencing); 10 mM Tris-HCl pH 7.5, 50 mM NaCl, 1 mM DTT, 4% glycerol, room temperature, 30 min; GST-TFs on glutathione beads, 16-mer random dsDNA library, 0.1% formaldehyde crosslink after washing; high values mean tight binding
# Settings in all cases: protein: recombinant; tags: N-terminal GST; dsDNA, one strand shown
# ELK1 = target: T1, ELK1 (Homo sapiens, UniProt P19419 1-428)
# T1 sequence: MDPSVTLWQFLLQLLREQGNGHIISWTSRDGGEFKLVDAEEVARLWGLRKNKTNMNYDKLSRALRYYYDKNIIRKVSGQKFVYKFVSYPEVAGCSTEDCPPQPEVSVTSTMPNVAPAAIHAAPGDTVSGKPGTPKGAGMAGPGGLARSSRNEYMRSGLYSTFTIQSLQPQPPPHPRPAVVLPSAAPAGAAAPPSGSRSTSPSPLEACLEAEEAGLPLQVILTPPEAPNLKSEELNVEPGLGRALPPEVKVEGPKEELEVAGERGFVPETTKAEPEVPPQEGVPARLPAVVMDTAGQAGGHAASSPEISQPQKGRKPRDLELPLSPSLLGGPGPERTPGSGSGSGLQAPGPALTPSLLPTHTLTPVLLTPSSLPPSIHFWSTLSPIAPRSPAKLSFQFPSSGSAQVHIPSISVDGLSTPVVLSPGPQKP
# Method in brief: (§1)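 After expression in yeast as GST fusions, human transcription factors were bound to glutathione beads, DNA-barcoded and mixed with a tag-only sample. The pools were incubated with 200 nmole of a 16-mer random double-stranded DNA library in Tris/NaCl/DTT/glycerol buffer (30 min, room temperature), washed and crosslinked with 0.1% formaldehyde. Proximity ligation with BsaI/T4 ligase ran for 1 h at 37 °C, before PCR amplification and sequencing on an Illumina NextSeq500. Binding signal is a hexamer's read frequency for a factor divided by its frequency for the tag-only sample.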
# GABPA = target: T2, GABPA (Homo sapiens, UniProt Q06546 1-454)
# T2 sequence: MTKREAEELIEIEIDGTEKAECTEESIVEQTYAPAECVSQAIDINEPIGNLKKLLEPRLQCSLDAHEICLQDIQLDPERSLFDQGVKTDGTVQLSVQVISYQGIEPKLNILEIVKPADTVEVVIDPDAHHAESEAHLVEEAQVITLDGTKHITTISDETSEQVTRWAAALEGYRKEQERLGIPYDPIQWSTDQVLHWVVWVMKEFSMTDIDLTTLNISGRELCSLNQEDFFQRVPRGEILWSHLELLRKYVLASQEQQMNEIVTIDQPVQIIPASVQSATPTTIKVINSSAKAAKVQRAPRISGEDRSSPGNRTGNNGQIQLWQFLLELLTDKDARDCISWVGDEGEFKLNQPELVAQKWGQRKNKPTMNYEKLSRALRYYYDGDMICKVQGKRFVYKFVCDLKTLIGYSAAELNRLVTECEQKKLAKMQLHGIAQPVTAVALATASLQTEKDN
# Method in brief: as §1
# ERG = target: T3, ERG (Homo sapiens, UniProt P11308 1-479)
# T3 sequence: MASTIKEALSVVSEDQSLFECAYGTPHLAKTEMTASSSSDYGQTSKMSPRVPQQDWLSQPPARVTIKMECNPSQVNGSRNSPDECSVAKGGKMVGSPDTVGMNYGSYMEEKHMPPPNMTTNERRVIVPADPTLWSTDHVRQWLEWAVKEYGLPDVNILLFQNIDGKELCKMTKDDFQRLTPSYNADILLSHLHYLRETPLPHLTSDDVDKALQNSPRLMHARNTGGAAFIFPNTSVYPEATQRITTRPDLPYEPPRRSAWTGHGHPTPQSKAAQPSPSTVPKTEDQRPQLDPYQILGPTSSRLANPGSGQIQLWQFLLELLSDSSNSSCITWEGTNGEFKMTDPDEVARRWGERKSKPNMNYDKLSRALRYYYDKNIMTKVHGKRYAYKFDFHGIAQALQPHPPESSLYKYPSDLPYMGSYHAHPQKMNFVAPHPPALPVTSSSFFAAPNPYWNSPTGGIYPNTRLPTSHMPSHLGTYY
# Method in brief: as §1
# ELF1 = ELF1 (Homo sapiens, UniProt P32519 1-619)
# ELF1, sequence (P32519 whole entry): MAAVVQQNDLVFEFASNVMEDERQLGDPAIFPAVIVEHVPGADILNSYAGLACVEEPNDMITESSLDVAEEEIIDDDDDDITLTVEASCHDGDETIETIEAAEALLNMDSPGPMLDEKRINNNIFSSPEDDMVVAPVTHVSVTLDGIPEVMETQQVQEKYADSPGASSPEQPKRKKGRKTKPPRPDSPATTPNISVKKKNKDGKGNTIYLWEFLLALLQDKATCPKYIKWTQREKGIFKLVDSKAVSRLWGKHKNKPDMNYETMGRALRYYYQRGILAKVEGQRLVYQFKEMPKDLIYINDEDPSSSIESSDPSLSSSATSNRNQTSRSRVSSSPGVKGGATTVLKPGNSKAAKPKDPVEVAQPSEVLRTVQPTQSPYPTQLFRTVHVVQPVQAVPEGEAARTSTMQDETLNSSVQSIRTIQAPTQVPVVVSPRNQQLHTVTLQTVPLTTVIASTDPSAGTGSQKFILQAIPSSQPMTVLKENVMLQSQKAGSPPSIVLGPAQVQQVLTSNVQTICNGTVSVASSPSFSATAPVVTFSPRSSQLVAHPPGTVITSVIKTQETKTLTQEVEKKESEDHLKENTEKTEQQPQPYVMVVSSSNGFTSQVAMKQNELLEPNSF
# Method in brief: as §1
# EHF = target: T4, EHF (Homo sapiens, UniProt Q9NZC4 1-300)
# T4 sequence: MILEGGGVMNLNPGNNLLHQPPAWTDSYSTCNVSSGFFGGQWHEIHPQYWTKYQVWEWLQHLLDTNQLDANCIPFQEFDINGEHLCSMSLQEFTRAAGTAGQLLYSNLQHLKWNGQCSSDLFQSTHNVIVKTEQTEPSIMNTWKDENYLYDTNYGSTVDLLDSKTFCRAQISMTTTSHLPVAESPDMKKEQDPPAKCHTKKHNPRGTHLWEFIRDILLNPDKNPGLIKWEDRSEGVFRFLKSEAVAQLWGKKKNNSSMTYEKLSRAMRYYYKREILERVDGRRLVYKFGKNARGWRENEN
# Method in brief: as §1
# SPIB = SPIB (Homo sapiens, UniProt Q01892 1-262)
# SPIB, sequence (Q01892 whole entry): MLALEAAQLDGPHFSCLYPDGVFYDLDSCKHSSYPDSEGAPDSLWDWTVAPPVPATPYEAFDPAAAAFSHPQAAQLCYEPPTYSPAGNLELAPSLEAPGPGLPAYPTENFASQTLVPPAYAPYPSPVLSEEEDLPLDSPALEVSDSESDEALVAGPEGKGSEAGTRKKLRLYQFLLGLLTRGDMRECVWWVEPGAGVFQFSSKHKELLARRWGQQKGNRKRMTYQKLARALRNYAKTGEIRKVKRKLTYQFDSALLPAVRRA
# Method in brief: as §1
# ELK3 = target: T5, ELK3 (Homo sapiens, UniProt P41970 1-407)
# T5 sequence: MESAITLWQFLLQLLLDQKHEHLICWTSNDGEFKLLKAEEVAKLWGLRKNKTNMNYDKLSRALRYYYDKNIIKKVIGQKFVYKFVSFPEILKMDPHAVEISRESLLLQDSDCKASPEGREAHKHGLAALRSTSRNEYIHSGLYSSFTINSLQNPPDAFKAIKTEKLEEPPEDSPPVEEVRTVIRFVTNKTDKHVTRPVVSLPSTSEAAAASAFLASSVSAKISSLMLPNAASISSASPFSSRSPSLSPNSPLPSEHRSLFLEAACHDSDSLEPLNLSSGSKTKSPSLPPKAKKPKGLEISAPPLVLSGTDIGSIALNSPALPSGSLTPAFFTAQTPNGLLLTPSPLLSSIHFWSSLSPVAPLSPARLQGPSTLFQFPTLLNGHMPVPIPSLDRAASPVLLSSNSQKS
# Method in brief: as §1
# ETV5 = ETV5 (Homo sapiens, UniProt P41161 1-510)
# ETV5, sequence (P41161 whole entry): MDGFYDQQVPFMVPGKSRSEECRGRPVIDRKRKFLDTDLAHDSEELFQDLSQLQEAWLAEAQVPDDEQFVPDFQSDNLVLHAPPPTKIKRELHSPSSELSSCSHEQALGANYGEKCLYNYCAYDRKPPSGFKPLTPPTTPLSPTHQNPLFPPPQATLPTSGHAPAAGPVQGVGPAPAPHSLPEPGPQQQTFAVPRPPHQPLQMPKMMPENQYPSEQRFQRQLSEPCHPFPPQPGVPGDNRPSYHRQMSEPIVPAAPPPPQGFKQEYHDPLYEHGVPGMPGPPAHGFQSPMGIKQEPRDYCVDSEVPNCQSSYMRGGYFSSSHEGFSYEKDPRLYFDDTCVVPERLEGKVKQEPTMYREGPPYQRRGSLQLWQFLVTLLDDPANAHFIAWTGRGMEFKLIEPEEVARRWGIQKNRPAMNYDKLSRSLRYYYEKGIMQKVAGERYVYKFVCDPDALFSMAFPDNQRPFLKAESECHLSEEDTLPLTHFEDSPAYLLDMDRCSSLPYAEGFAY
# Method in brief: as §1
# ELF4 = ELF4 (Homo sapiens, UniProt Q99607 1-663)
# ELF4, sequence (Q99607 whole entry): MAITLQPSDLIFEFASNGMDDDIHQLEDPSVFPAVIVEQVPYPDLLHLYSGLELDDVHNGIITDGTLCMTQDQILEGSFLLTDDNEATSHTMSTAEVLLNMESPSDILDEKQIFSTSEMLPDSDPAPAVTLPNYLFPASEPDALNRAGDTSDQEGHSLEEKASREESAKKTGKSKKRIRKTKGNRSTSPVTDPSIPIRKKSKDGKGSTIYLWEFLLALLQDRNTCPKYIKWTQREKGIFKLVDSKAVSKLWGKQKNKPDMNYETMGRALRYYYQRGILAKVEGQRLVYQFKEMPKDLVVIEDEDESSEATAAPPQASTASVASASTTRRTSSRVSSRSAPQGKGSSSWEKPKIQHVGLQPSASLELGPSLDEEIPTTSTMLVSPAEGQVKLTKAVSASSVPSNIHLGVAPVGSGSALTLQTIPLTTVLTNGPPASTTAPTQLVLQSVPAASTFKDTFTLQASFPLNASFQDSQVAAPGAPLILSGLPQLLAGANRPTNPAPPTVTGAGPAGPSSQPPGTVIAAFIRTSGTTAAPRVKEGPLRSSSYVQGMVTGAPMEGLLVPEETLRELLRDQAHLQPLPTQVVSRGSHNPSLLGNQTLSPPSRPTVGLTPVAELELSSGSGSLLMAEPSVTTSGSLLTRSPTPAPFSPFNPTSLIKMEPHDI
# Method in brief: as §1
# ELF3 = target: T6, ELF3 (Homo sapiens, UniProt P78545 1-371)
# T6 sequence: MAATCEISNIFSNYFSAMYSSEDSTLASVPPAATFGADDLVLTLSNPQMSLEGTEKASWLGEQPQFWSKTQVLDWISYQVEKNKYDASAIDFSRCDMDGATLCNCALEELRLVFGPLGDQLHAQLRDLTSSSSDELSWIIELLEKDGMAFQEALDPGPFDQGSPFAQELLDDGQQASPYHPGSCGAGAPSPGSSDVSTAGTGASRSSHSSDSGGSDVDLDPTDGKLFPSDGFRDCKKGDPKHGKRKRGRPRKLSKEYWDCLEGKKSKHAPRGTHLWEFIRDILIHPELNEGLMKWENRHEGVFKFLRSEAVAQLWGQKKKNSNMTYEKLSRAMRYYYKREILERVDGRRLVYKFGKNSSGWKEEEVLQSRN
# Method in brief: as §1
# ETV1 = ETV1 (Homo sapiens, UniProt P50549 1-477)
# ETV1, sequence (P50549 whole entry): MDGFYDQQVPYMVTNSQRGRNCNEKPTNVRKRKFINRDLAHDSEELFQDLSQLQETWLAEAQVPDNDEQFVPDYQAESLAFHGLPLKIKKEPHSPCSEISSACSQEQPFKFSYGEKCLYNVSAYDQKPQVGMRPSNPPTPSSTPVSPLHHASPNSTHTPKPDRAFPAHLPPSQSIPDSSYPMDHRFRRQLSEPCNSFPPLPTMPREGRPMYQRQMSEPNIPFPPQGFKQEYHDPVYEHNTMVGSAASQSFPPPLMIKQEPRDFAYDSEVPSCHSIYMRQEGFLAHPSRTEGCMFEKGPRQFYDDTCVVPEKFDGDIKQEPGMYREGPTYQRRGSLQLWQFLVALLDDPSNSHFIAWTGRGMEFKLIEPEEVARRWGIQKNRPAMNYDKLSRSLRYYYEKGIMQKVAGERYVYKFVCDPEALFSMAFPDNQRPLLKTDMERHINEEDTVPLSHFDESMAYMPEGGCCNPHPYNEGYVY
# Method in brief: as §1
# ERF = target: T7, ERF (Homo sapiens, UniProt P50548 1-548)
# T7 sequence: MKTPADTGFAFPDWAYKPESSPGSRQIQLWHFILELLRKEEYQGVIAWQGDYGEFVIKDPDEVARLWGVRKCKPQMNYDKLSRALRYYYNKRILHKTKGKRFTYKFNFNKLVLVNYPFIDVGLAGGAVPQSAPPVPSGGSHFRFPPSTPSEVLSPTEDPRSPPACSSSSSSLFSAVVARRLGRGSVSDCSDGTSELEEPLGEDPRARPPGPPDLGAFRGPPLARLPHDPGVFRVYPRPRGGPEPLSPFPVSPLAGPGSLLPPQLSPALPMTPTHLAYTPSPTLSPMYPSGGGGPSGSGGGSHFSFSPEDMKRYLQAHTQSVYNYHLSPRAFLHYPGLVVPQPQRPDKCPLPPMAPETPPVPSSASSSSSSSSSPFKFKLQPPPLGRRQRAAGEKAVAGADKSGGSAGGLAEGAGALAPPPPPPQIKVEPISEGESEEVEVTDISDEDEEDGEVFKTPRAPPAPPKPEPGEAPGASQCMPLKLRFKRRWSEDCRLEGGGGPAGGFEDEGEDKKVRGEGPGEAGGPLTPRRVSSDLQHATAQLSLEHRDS
# Method in brief: as §1
# ETV3L = target: T8, ETV3L (Homo sapiens, UniProt Q6ZN32 1-361)
# T8 sequence: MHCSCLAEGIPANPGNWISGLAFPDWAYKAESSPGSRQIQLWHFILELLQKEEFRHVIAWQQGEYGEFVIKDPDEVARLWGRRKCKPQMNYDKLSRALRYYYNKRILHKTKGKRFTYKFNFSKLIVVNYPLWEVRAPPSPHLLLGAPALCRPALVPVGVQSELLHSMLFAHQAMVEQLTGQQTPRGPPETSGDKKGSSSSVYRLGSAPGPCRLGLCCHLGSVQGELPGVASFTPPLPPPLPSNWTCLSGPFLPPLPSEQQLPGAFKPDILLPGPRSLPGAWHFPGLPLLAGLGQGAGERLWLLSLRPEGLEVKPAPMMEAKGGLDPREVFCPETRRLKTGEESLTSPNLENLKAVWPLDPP
# Method in brief: as §1
# ETS2 = target: T9, ETS2 (Homo sapiens, UniProt P15036 1-469)
# T9 sequence: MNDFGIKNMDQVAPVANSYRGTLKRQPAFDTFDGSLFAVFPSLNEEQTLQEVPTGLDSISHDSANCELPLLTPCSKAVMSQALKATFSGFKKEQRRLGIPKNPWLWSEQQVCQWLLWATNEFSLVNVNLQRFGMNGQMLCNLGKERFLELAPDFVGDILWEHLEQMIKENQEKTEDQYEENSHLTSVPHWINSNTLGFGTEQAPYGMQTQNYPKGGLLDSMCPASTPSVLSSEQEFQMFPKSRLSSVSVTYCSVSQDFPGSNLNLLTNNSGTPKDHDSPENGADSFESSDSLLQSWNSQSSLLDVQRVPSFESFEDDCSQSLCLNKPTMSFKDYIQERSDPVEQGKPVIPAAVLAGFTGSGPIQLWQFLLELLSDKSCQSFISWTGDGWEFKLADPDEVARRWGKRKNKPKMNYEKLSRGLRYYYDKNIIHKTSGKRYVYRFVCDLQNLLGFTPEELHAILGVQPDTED
# Method in brief: as §1
# SPDEF = target: T10, SPDEF (Homo sapiens, UniProt O95238 1-335)
# T10 sequence: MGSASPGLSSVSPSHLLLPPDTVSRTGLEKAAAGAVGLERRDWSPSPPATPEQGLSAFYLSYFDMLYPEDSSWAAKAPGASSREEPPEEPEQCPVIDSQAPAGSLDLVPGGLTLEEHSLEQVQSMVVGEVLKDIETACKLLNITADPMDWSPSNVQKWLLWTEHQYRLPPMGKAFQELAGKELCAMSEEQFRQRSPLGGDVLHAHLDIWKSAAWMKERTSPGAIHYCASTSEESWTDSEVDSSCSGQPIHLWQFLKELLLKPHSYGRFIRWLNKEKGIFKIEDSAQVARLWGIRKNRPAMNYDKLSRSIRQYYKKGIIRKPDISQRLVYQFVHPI
# Method in brief: as §1
# ETV7 = target: T11, ETV7 (Homo sapiens, UniProt Q9Y603 1-341)
# T11 sequence: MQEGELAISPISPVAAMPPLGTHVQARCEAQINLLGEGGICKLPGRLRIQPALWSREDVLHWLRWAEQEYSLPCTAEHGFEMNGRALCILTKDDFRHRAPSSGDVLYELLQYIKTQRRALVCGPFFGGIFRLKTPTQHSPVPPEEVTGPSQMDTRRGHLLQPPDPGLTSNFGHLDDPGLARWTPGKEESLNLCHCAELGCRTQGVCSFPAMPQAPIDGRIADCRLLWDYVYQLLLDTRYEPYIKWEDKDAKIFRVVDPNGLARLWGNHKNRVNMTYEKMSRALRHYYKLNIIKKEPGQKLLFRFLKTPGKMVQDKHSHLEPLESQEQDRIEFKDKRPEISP
# Method in brief: as §1
# ETV3 = target: T12, ETV3 (Homo sapiens, UniProt P41162-2 1-143)
# T12 sequence: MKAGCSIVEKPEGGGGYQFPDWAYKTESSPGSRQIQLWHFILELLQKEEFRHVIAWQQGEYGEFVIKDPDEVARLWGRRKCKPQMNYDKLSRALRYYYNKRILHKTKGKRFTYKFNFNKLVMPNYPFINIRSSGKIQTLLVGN
# Method in brief: as §1
# ETV6 = ETV6 (Homo sapiens, UniProt P41212 1-452)
# ETV6, sequence (P41212 whole entry): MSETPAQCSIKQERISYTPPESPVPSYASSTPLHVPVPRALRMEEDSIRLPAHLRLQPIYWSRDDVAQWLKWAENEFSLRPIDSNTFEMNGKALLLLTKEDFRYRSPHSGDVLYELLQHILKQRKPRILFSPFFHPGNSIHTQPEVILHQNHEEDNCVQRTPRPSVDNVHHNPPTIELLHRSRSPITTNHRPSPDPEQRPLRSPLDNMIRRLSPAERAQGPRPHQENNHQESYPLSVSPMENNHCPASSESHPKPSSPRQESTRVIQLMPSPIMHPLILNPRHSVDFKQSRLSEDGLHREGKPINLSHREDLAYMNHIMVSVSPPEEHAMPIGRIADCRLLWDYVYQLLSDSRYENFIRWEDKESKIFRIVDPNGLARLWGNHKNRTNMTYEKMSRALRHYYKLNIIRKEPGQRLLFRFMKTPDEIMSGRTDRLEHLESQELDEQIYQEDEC
# Method in brief: as §1
sequence,measurement,setting,value
GACCGG,binding signal,ELK1,"1.11 fold enrichment (6-mer frequency, TF over GST control)"
same,binding signal,GABPA,"1.02 fold enrichment (6-mer frequency, TF over GST control)"
same,binding signal,ERG,"1.31 fold enrichment (6-mer frequency, TF over GST control)"
same,binding signal,ELF1,"1 fold enrichment (6-mer frequency, TF over GST control)"
same,binding signal,EHF,"1.06 fold enrichment (6-mer frequency, TF over GST control)"
same,binding signal,SPIB,"1.07 fold enrichment (6-mer frequency, TF over GST control)"
same,binding signal,ELK3,"1.23 fold enrichment (6-mer frequency, TF over GST control)"
same,binding signal,ETV5,"1.12 fold enrichment (6-mer frequency, TF over GST control)"
same,binding signal,ELF4,"1.03 fold enrichment (6-mer frequency, TF over GST control)"
same,binding signal,ELF3,"1.14 fold enrichment (6-mer frequency, TF over GST control)"
same,binding signal,ETV1,"1.21 fold enrichment (6-mer frequency, TF over GST control)"
same,binding signal,ERF,"1.06 fold enrichment (6-mer frequency, TF over GST control)"
same,binding signal,ETV3L,"1.08 fold enrichment (6-mer frequency, TF over GST control)"
same,binding signal,ETS2,"1.07 fold enrichment (6-mer frequency, TF over GST control)"
same,binding signal,SPDEF,"1.19 fold enrichment (6-mer frequency, TF over GST control)"
same,binding signal,ETV7,"1.06 fold enrichment (6-mer frequency, TF over GST control)"
same,binding signal,ETV3,"1.09 fold enrichment (6-mer frequency, TF over GST control)"
same,binding signal,ETV6,"1.03 fold enrichment (6-mer frequency, TF over GST control)"
